Screening results (PubChem)
The list is not random: actives were taken first. Their share in the collection is about 3%.
HIF-2a block = HIF-2a inhibition; 786-0 RCC cells HIF-2a reporter, luciferase luminescence, overnight; inhibition, % at 18.8 µM; hit rate 0.72% among 360,000; AID 624352;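 active = inhibition of the luminescence signal of 40% or more relative to plate controls, in a single-dose primary screen at 18.75 µM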
ABHD5-PLIN5 inh = blocks binding of human ABHD5 to perilipin-5; Q00G26+Q8WTS1; Split G. princeps luciferase complementation, luminescence, 4 h; inhibition, % at 4 µM; hit rate 0.78% among 360,000; AID 602281;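 active = inhibition above the mean inhibition across every tested compound plus 3 SD, cut at about 22% in these data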
Target sequence (Q00G26 whole entry, looked up): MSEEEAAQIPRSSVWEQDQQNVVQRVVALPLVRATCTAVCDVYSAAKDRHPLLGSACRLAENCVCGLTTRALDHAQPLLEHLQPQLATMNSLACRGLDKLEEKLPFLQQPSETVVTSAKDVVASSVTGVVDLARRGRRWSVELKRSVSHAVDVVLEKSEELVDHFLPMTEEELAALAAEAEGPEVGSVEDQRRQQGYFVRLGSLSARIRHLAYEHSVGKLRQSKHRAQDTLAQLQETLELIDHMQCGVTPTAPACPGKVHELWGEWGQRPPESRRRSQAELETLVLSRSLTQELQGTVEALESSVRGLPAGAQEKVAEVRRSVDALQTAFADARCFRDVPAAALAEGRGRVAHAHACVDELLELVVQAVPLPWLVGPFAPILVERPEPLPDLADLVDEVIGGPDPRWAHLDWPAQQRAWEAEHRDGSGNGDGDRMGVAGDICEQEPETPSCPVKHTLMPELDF
Target sequence (Q8WTS1 whole entry, looked up): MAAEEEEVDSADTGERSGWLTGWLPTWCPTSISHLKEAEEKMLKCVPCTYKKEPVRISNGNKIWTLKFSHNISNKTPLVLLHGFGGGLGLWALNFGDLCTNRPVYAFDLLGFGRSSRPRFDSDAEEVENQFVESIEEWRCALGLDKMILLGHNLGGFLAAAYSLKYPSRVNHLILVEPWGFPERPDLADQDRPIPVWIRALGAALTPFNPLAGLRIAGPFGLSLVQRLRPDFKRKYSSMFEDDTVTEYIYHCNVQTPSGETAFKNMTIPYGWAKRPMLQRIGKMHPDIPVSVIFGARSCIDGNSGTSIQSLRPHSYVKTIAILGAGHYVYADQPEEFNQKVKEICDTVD
MITF TRPM1 inh = inhibitors of MITF-driven TRPM1 promoter in melanoma cells; SK-MEL-5 TRPM1 promoter luciferase, 24 h; inhibition, % at 12.5 µM; hit rate 0.83% among 330,000; AID 488899;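 active = mean inhibition across replicates of 60% or more, whatever share of single replicates reaches that level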
KKLEB cytotox = reduces viability of KKLEB cystic fibrosis airway cells; KKLEB CF airway cells viability, ATPlite luminescence, overnight; stronger effect = lower value; cells stimulated with P. aeruginosa culture filtrate; hit rate 0.36% among 360,000; activity change (cytotoxicity), % at 5 µM;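 active = corrected activity change at or below -50% at 5 µM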
CF NFkB inh = inhibitors of cystic fibrosis induced NF-kB | KKLEB NF-kB-GFP reporter, PAF-induced, GFP fluorescence overnight | inhibition, % at 5 µM | hit rate 0.86% among 360,000;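 active = at least 50% inhibition at 5 µM, scaled per plate between neutral and stimulator controls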;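 also: PAF is a Pseudomonas aeruginosa culture filtrate used as stimulus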
Peg3 prom inh-1 = Peg3 promoter activity inhibition; HeLa PEG-Prom luciferase reporter, luminescence, overnight; inhibition, % at 20 µM; hit rate 1.7% among 360,000; AID 588405;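 active = inhibition of at least 50% at 20 µM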
Peg3 prom inh-2 = Peg3 promoter inhibition confirmation; inhibition, % at 20 µM; AID 602417; HeLa PEG-Prom luciferase reporter, luminescence, overnight; shares compounds with Peg3 prom inh-1; hit rate 84% among 1,300;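 active = at 20 µM dose, 40% or more inhibition averaged across four replicates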
CF NFkB inh conf = CF NF-kB inhibition confirmation, single concentration. inhibition, % at 5 µM. hit rate 64% among 1,300. shares compounds with CF NFkB inh. KKLEB CF airway cells, PAF-induced NF-kB-GFP fluorescence, overnight; in the data active = inhibition above about 40%;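 also: stimulus PAF is a Pseudomonas aeruginosa filtrate and not platelet activating factor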
ABHD5 PLIN5 conf = confirmation of human ABHD5-PLIN5 interaction inhibitors | shares compounds with ABHD5-PLIN5 inh | biochemical ABHD5-PLIN5 interaction, luminescence | inhibition, % at 4 µM | hit rate 67% among 2,200 | AID 651612; in the data active = inhibition above about 23%
HNF4 counter = active in HNF4 split-luciferase counter-screen for ABHD5-PLIN5 inhibitors; hit rate 77% among 2,200; shares compounds with ABHD5-PLIN5 inh; inhibition, % at 4 µM; AID 651674; HNF4 dimerization, luminescence, biochemical;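 active = mean inhibition across replicate wells exceeding the computed hit threshold, cut at about 13% in these data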;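 also: light from luciferase halves that rejoin when HNF4 fusion proteins dimerize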
Mdm2-MdmX confirm = Mdm2/MdmX (human) interaction inhibition, confirmed; shares compounds with HIF-2a block; SaOS-2 split-luciferase Mdm2/MdmX complementation, luminescence; inhibition, % at 8 µM; hit rate 99% among 740;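 active = mean inhibition of the luminescence signal across two replicates at or above 26 percent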
HIF-2a conf = HIF-2a inhibition, single concentration confirmation; shares compounds with HIF-2a block; 786-0 RCC cells, HIF-2a luciferase reporter luminescence, overnight; inhibition, % at 18.8 µM; hit rate 56% among 1,800;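 active = mean inhibition across four replicates of at least 40 percent at the single tested concentration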
HIF-1a counter = HIF-1a inhibition counter-screen for HIF-2a hits | shares compounds with HIF-2a block | hit rate 72% among 1,800 | AID 651589 | MiaPaCa-2 HIF-1a luciferase reporter, desferoxamine, overnight | inhibition, % at 18.8 µM;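 active = mean inhibition of the reporter signal across four replicates at the single tested dose of 50% or more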
Hits are given with their value; n = inactive; x = no result shown.

SMILES | HIF-2a block | ABHD5-PLIN5 inh | MITF TRPM1 inh | KKLEB cytotox | CF NFkB inh | Peg3 prom inh-1 | Peg3 prom inh-2 | Mdm2-MdmX confirm | HIF-2a conf | HIF-1a counter | others
Cc1ccc2nc(-c3ccccc3)cn2c1 | 73 | n | 88 | n | n | 89 | 78 | x | 89 | 84
Cc1cc2c(c(/C=C/C(=O)c3ccccc3)c1)OC1(C=C2)Oc2ccccc2C(=O)N1C (stereo not given) | 80 | n | n | n | 62 | 80 | 99 | x | 62 | 105 | CF NFkB inh conf=n
Cc1noc2ncnc(Sc3ccccc3Cl)c12 | 67 | n | n | n | 53 | 115 | x | x | n | n | CF NFkB inh conf=n
Cc1ccc(NC(=O)CCCn2c(=S)[nH]c3ccsc3c2=O)cc1C | n | n | n | n | n | n | x | x | x | x
CC1(C)SC2c3ccccc3C(=O)N2C1C(=O)O (stereo not given) | n | n | n | n | n | n | x | x | x | x
CC(=O)CSc1ccc(-c2nc3cc(C)c(C)cc3[nH]2)cn1 | 67 | n | 83 | n | n | 84 | 71 | x | 85 | 100
Cn1nnnc1Sc1ncnc2scc(-c3cccc4ccccc34)c12 | 53 | n | n | n | n | 98 | 97 | x | 68 | 105
Cc1ccc(OCC(=O)c2cc(C)n(C)c2C)c([N+](=O)[O-])n1 | n | n | n | n | n | n | x | x | x | x
COc1ccc(N(CC(=O)NCCc2cccc(C)c2)S(=O)(=O)c2c(C)noc2C)cc1 | n | n | n | n | n | n | x | x | x | x
CCSC1(SCC)N=C(N)C2(C#N)C(c3ccc(OC)c(OC)c3OC)C12C#N (stereo not given) | n | 25.0 | n | n | 79.1 | n | x | x | x | x | CF NFkB inh conf=n;ABHD5 PLIN5 conf=78.5;HNF4 counter=71.7
CCCCn1c(N)c(N(CC(C)C)C(=O)c2ccc(C)c(S(=O)(=O)N3CCCCC3)c2)c(=O)[nH]c1=O | n | n | n | n | n | n | x | x | x | x
COc1ccc(/C=C/C(=O)NC(=S)NCc2ccccc2)cc1OC | n | n | n | n | n | n | x | x | x | x
CCOC(=O)C1=C(C)N(C)C(=O)NC1c1cccc2ccccc12 (stereo not given) | n | n | n | n | n | n | x | x | x | x
Cc1ccc(NS(=O)(=O)c2cccc(C(=O)NCC3CCCO3)c2)cc1 (stereo not given) | n | n | n | n | n | n | x | x | x | x
O=C(CN1C(=O)c2ccccc2S1(=O)=O)c1ccc2c(c1)OCCO2 | 90 | n | 88 | n | n | 108 | 96 | 100 | 98 | 104
CCOc1ccc(NC(=O)c2ccccn2)cc1 | 56 | n | 62 | n | n | 67 | 46 | x | 70 | 71
Cc1cccc(/C=N/Nc2ccc3ccccc3n2)c1 | 51.9 | n | 76.2 | n | n | 66.6 | 69.9 | x | 88.4 | 89.7
CC(=O)Nc1sc(C)c(C)c1C(=O)OCCOc1ccccc1 | n | n | n | n | n | n | x | x | x | x
CCOC(=O)c1cccc(NS(=O)(=O)c2ccc(NC(C)=O)cc2)c1 | n | n | n | n | 51.6 | n | x | x | x | x | CF NFkB inh conf=44.0
CC(C)Cn1c(C(C)C)nc([N+](=O)[O-])c1S(=O)(=O)c1ccc(F)cc1 | n | n | n | n | 58 | n | x | x | x | x | CF NFkB inh conf=n
